Source: PubChem BioAssay
Pf growth 96h = P. falciparum growth inhibition at 96 hour, primary screen for plastid delayed-death inhibitors | P. falciparum luciferase reporter growth, 96 h | Potency, µM (series often up to 28.7 µM), inactives show at the top dose activity change, negative = inhibition, actives largely listed as inhibitors | 6.9% of 320,000 active; also: potency is read from the fitted curve at half-maximal effect; % is scaled to controls: 0 for no effect and ±100 for the full control effect
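Parasite growth measured via integrated firefly luciferase reporter in P. falciparum. Infected erythrocytes at 2% hematocrit, 0.05% parasitemia final were treated 96 hours at 37 C under 5% CO2, and luminescence was read.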
HCMV inh = human cytomegalovirus inhibition; HFF cells, HCMV-luciferase reporter, 72 h; active compounds read low; activity change, negative = inhibition, % at 57.5 µM; 4.5% of 410,000 active; AID 1259415; in the data active = activity change below about -60%; inconclusive = no clear call, values can overlap the other calls; inactive = above about -39%; also: % is scaled to controls: 0 for no effect and ±100 for the full control effect
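Luciferase read-out from HCMV-luciferase-infected HFFs (MOI 1 PFU/cell) 72 h post infection at 37C; compounds added after 16 h cell attachment; activity normalized between buffer-only basal and Salinomycin (10uM) inhibitor controls.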
CHX counter = affects cycloheximide protein synthesis inhibition readout, counter-screen | cell reporter, cycloheximide protein synthesis inhibition counterscreen | max response, % | 12% of 300,000 active; in the data active = max response mostly above about 13%, no sharp cut-off; inactive = mostly below about 14%; also: read at 38.3 µM for the half of the compounds with a filed dose; 0% is about no effect
Shiga inhibitor = Shiga toxin inhibition. Vero cells, Shiga toxin protein synthesis inhibition reporter. inhibition, % at 38.7 µM. 9.2% of 290,000 active; in the data active = inhibition mostly above about 28%, no sharp cut-off; inactive = mostly below about 43%; also: 0% is about no effect
HCV inhibitor = blocks hepatitis C virus. Huh7.5.1 HCVcc-Cre infection, luciferase reporter, 44 h. Potency, µM (titrated, usually from 41.8 µM), for the others: at the highest dose activity change, negative = inhibition, usual class: inhibitors. 3.4% of 340,000 active. AID 651820; also: potency is read from the fitted curve at half-maximal effect; % is scaled to controls: 0 for no effect and ±100 for the full control effect
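Reporter virus HCVcc-Cre (~0.5 moi) infects cells exposed to compound; seeding density 1,000 cells/well with 4 h settling beforehand. Luminescence, 15 sec read, taken 44 h post-infection following a 15 min RT substrate incubation.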
Pf growth 48h = inhibits P. falciparum growth in the first generation, 48 h; P. falciparum luciferase growth in erythrocytes, 48 h; Potency, µM (highest dose often 28.7 µM), for inactives: top-dose activity change, negative = inhibition, most hits filed as inhibitors; 5.9% of 310,000 active; AID 504832; also: potency is read from the fitted curve at half-maximal effect; % is scaled to controls: 0 for no effect and ±100 for the full control effect
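Luciferase-expressing parasites in RBCs, 2% Hct / 0.1% parasitemia final; RPMI 1640 + 0.5% Albumax; 37 C, 5% CO2, one generation; luminescence read-out, lower signal = inhibition.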
An asterisk follows results filed as active; i = inactive; ? = inconclusive; nt = no result given; [ ] = remark or other dose. Rows were chosen to be rich in hits. Some 21% of all compounds tested hit in one or more screens of this group. Unless noted, calls follow the shape of the dose curve; as a rule, active = well fitted inhibition curve with a large enough effect; inconclusive = small, poorly fitted or top-dose-only effect, or another doubt; inactive = no such curve, though single readings can be large or run the other way.

SMILES	Pf growth 96h	HCMV inh	CHX counter	Shiga inhibitor	HCV inhibitor	Pf growth 48h
O=C(c1ccccc1Cl)N1N=C(c2ccc(Br)cc2)CC1c1nc2ccccc2[nH]1 (centres undefined)	52%	-10	17*	28	11µM*	3%
CC(=O)c1ccc(NC(=O)CSc2nc(N)c3cc4c(nc3n2)CCCC4)cc1	55%	91	37*	66*	-10%	42%
O=C(NCCC(=O)N1CCc2ccccc21)c1ccco1	34%	10	30*	76*	11%	78%
Oc1ccc(/C=N/Nc2ccnc3cc(Cl)ccc23)c(O)c1	0.37µM*	-26	23*	38*	10µM*	0.59µM*
CC1=C(C(=O)OCc2ccccc2)C(c2cccc(Cl)c2Cl)CC(=O)N1 (centres undefined)	nt	-13	nt	nt	nt	nt
CC(C)C[C@H]1CNC(=O)C(=O)N1C[C@@H]1CCCN1C[C@H](Cc1ccccc1)N1C[C@H](CC(C)C)N(CC2CCCCC2)C(=O)C1=O	nt	3	nt	nt	nt	nt
Cc1n[nH]c(C)c1NC(=O)CSc1nnnn1-c1cccc(F)c1	nt	39	nt	nt	15%	nt
CCOC(=O)c1cc2cc3ccccc3cc2[nH]1	i	34	54*	150*	0%	i
Cc1cccc(C(=O)Nc2cc(OCc3cccc(F)c3)c(Cl)cc2Cl)c1	-1%	-12	16*	32	-25%	14%
O=C(O)c1ncn(Cc2ccc(Br)cc2)c1C(=O)O	-32%[5.75 µM]	?	-1	-12	15%	?
O=C(CCCc1ccncc1)c1ccccc1	nt	24	nt	nt	2%	nt
Nc1nc2ccccc2n1C(=O)CCc1ccccc1	nt	89	46*	95*	?	155%
COc1cc(C(=O)NCCc2cc3c(OC)ccc(OC)c3[nH]c2=O)cc(OC)c1OC	?	-21	9	-3	-4%	?
COc1cccc(/C=N/NC(=O)CCn2c3ccccc3c3ccccc32)c1	-25%	49	-6	-7	-22%	-15%
O=C(O)c1ccc(N/N=C2/CCCc3ccccc32)cc1	63%	69	33*	59*	29%	68%
Cc1nc2c(C)cccc2cc1C(=O)N/N=C/c1cccc([N+](=O)[O-])c1	36%	-2	-3	-4	?	-4%
COc1ccc(NC(=S)NCCc2ccc(F)cc2)c(OC)c1	-6%	1	-3	-13	-14%	-6%
COc1ccc(Br)cc1C(=O)NC(=S)Nc1ccc(CN2CCOCC2)cc1	4.7µM*	0	10	3	?	?
C=CCSc1nnc(N2C(=O)C(O)=C(C(=O)c3ccco3)C2c2ccccc2F)s1 (centres undefined)	16%	31	2	2	28%	31%
COc1cc(OC)cc(C(=O)N2CCCc3ccccc32)c1	0%	-40	24*	85	?	0%
CN(C)CCCN(C(=O)CCc1ccccc1)c1nc2ccc(Cl)cc2s1	10µM*	?	-11	-17	?	?
CCOc1cc(/C=C(\C#N)C(=O)Nc2ccccn2)ccc1O	14%	-31	13*	44	?	32%
O=C(CCN1C(=O)c2ccccc2C1=O)N1CCC(c2ccccc2)C1 (centres undefined)	nt	29	21*	123	7%	7%
CN(C)/C=N/c1sc2c(c1C#N)CCCC2	33%	28	35*	116*	-20%	0%
O=C(NCc1ccccn1)C1CCCN(S(=O)(=O)c2ccccc2)C1 (centres undefined)	nt	?	-3	-8	23%	5%
SMILES	Pf growth 96h	HCMV inh	CHX counter	Shiga inhibitor	HCV inhibitor	Pf growth 48h
CCOc1ccc(S(=O)(=O)n2ccnc2C)cc1	12µM*	nt	-2	-3	nt	-7%
COc1ccc(CCn2c(=O)c3cccnc3n(CC(=O)Nc3c(C)cc(C)cc3C)c2=O)cc1OC	nt	3	nt	nt	nt	nt
CCN(CC)C(=S)SCC(=O)c1ccccc1	133%	49	62*	68*	-12%	221%
CCOC(=O)c1c(NC(=O)COc2ccccc2)sc(C(C)=O)c1C	nt	3	nt	nt	nt	nt
O=C1CN(C(=O)OCc2ccccc2)c2ccccc2N1	?	100	26*	69	9%	60%
O=C1c2ccccc2C(=O)N1CCCc1nc(-c2ccc(Cl)cc2)no1	?	13	-1	-16	-1%	nt
CCC(C(=O)Nc1cc(F)ccc1F)n1nc(C)c2c(C)n(-c3ccc(C)cc3)nc2c1=O (centres undefined)	8.3µM*	-95*	-2	2	8.9µM*	?
Cc1sc2nc(SCC(=O)NCc3ccco3)n(Cc3ccccc3)c(=O)c2c1C	nt	-15	14	19	2.2µM*	10µM*
ClCc1cc2ccccc2nc1Cl	7%	67	-2	9	?	?
O=C(Cc1ccc(Cl)cc1)NCCCNC(=O)c1cccnc1	1%	23	13	-2	-12%	-11%
CCCN(CC(=O)Nc1ccccc1C)C(=O)/C=C/c1ccc(OCC)c(OC)c1	?	1	nt	nt	?	9.3µM*
Cc1ccc(-n2ccn(CC(=O)c3ccc(F)cc3)c(=O)c2=O)cc1C	nt	-39	nt	nt	nt	nt
C=CCn1c(O)c(C(C)=Nc2ccc(N(C)C)cc2)c(=O)[nH]c1=O	nt	113	5	35	?	12µM*
CCOc1cc(N2CCOCC2)c(OCC)cc1NC(=O)CN1CCN(Cc2ccc3c(c2)OCO3)CC1	?	24	-3	-33	23%	?
Cn1nc(C(=O)Nc2cccc(S(=O)(=O)N3CCCCC3)c2)c2ccccc2c1=O	9.3µM*	110	nt	nt	?	?
Cc1cc(C)cc(NC(=O)CCCN2C(=O)C(c3ccccc3)Oc3cccnc32)c1 (centres undefined)	3.7µM*	-27	6	-10	?	?
CN(C)c1ccc(C=NNc2nc3c([nH]2)c(=O)n(C)c(=O)n3C)cc1	nt	-24	nt	nt	5%	nt
CCN(CC)c1ccc2cc(C(C)=O)c(=O)oc2c1	57%	45	23	80*	-22%	55%
Cc1nc(Cl)sc1C(=O)Nc1ccccc1	?	-19	11*	21	-1%	1%
O=C(NCc1nnc(SCC(=O)N2CCOCC2)o1)c1ccccc1	nt	-31	nt	nt	nt	nt
COc1ccc(CCNC(=O)c2cc(=O)[nH]c3ccc(S(=O)(=O)N4CCCCC4)cc23)cc1OC	nt	0	nt	nt	nt	nt
O=C(CN1C(=O)NC2(CCCC2)C1=O)Nc1ccccc1C(F)(F)F	4%	-29	-6	-12	15%	13%
O=C(Cn1cnc2cc([N+](=O)[O-])ccc2c1=O)N1CCN(S(=O)(=O)c2ccccc2)CC1	nt	3	nt	nt	-15%	nt
CCc1nnc(NS(=O)(=O)c2ccc(NC(=S)NC(=O)/C=C/c3ccc(F)cc3)cc2)s1	10µM*	15	-3	-10	25%	-2%
CCOC(=O)N1CCN(C(=O)c2cc3cc(C)ccc3[nH]2)CC1	?	33	-1	-5	-2%	-3%
COc1ccccc1/C=N/NC(=O)c1cccc(NC(=O)c2ccccc2C)c1	?	-6	1	-6	-8%	13%
COc1ccc(-c2csc(C(C)(O)c3cccnc3)n2)cc1 (centres undefined)	nt	-69*	nt	nt	nt	nt
O=C(COC(=O)c1ccccc1C(=O)N1CCN(c2ccccc2)CC1)Nc1ccccc1	-9%	27	1	14	?	4.1µM*
Cc1ccc(CN2CCC(n3nccc3NC(=O)c3ccccc3C)CC2)o1	2.1µM*	?	-2	27	5%	-19%
